# Test results reported in PubChem BioAssay (NCATS).
# Results filed as inconclusive are left out. A call without a number means that no potency is given here. The source made the active and inactive calls. Unless noted, calls come from the whole dose curve; as a rule, active = well fitted curve in the direction sought with a large enough effect; inconclusive = small, poorly fitted or top-dose-only effect, or another doubt; inactive = no such curve, though single readings can be large; an effect the other way counts as inactive or inconclusive.
# Tests used:
# [1] = qHTS assay for measurement of the activity of small molecule inhibitors on Zika virus induced Caspase-3 activity in human iPSC derived neural progenitor cells (hNPCs) (AID 1224857); note: nearly all actives have a fitted effect of over 65% in size
# Method in brief: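 Caspase-3/7 induction by a 6-hour ZIKV infection was quantified with a luminescent Caspase-Glo 3/7 reagent incubated 30 minutes at room temperature. Compounds were preincubated with hNPCs for 1 hour; inhibition was calculated against uninfected and infected control wells.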
# [2] = qHTS assay for measurement of the activity of small molecule inhibitors on Zika virus induced Caspase-3 activity in human astrocytoma cells (AID 1224859)
# Method in brief: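 In SNB-19 cells plated at 250 cells/well and grown 16-20 h, compounds were applied 1 h before ZIKV (2 FFU/cell). Six hours later caspase-3/7 luminescence was recorded.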
# [3] = Natriuretic polypeptide receptor (hNpr1) antagonism - Pilot counterscreen GloSensor control cell line (AID 1347045; calls by dose curve; note: potency is the fitted concentration of half-maximal effect)
# Method in brief: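 This counterscreen uses HEK293 cells expressing the GIP/pGS-40F cGMP biosensor. Compound-treated cells are challenged with 50 uM sodium nitroprusside, and the luciferase signal is compared before and after stimulation.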
# [4] = biological target: Atrial natriuretic peptide receptor 1 (Homo sapiens) (UniProt P16066); test: Natriuretic polypeptide receptor (hNpr1) antagonism - Pilot screen (AID 1347049; calls by dose curve;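 note: agonist-evoked cGMP luminescence read 20 min after hNppA addition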; note: potency is the fitted concentration of half-maximal effect)
# Chain of Atrial natriuretic peptide receptor 1 (Homo sapiens) (P16066 whole entry, looked up): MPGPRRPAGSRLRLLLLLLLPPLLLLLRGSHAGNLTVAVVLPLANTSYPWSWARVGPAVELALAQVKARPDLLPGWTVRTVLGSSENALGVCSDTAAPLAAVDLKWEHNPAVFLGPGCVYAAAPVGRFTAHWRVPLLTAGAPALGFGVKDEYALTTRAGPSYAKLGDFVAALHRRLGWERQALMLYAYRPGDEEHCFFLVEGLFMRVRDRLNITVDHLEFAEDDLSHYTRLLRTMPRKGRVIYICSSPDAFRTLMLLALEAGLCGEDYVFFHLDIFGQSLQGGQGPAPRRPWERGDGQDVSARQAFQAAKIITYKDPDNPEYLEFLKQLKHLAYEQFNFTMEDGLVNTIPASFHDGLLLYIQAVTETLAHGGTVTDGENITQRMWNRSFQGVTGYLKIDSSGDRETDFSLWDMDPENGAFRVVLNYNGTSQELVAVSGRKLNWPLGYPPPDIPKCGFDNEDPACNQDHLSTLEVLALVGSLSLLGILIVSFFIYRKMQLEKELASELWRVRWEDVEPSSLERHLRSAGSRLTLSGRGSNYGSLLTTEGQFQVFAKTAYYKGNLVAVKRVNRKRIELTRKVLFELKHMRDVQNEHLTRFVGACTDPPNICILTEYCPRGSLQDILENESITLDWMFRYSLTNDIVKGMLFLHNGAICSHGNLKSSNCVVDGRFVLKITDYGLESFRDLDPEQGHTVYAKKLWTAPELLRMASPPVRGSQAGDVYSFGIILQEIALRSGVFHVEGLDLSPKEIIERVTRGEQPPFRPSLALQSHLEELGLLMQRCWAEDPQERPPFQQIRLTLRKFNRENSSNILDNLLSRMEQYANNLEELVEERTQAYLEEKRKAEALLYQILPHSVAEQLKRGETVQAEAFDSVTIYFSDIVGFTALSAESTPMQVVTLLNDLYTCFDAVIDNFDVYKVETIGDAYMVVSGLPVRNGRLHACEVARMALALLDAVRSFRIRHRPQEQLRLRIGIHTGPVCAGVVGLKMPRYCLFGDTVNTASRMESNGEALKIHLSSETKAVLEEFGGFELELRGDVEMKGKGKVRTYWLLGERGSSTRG
# Method in brief: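 HEK293 cells expressing hNpr1 and GloSensor cGMP luciferase, 1500/well, loaded with 2% GloSensor reagent 2 h, compound 30 min at room temperature; luminescence read before and 20 min after 0.1 nM hNppA stimulation.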
# [5] = biological target: Atrial natriuretic peptide receptor 2 (Homo sapiens) (UniProt P20594); test: Natriuretic polypeptide receptor (hNpr2) antagonism - Pilot subtype selectivity assay (AID 1347050; calls by dose curve; note: potency is the fitted concentration of half-maximal effect)
# Chain of Atrial natriuretic peptide receptor 2 (Homo sapiens) (P20594 whole entry, looked up): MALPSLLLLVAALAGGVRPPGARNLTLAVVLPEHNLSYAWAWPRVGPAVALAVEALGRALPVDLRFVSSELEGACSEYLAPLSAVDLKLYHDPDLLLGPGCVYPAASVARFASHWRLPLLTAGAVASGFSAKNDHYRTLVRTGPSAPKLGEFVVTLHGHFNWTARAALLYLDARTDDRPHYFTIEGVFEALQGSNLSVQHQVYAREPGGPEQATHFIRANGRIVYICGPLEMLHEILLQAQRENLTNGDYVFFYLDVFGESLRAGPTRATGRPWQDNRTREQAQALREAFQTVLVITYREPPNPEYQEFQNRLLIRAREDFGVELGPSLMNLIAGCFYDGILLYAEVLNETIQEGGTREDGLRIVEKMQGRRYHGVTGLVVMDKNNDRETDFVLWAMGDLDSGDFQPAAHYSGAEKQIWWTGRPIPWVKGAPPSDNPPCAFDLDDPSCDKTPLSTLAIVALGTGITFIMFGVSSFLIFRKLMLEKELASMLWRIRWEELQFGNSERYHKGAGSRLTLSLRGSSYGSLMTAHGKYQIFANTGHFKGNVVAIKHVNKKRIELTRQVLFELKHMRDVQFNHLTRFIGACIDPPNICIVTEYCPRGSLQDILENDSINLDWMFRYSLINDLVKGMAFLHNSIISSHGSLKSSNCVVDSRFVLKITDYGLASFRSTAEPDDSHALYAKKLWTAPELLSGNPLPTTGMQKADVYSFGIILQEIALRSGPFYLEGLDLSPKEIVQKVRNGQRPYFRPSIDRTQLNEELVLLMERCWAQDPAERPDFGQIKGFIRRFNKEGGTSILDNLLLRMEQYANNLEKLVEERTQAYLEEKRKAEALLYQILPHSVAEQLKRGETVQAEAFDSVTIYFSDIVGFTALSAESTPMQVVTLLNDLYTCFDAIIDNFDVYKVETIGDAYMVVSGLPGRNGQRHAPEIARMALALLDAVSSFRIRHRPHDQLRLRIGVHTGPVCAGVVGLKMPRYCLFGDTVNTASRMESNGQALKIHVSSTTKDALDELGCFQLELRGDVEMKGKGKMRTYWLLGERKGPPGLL
# Method in brief: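 HEK293 cells expressing hNpr2 and a GloSensor cGMP luciferase sensor, 1500/well, preloaded 2 h with 2% GloSensor reagent, compound 30 min, then 1 nM hNppC for 20 min. Antagonism from luminescence after versus baseline pre-read; LOPAC in 1:5 titrations.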
# [6] = NS1 protein of Zika virus - qHTS assay to identify small molecule inhibitors in human HEK 293 cells (AID 1347053); note: nearly all actives have a fitted effect of over 55% in size
# Method in brief: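 HEK 293; 20 h pre-culture, 37 C/5% CO2; cpd 1 h pre-infection; ZIKV MR766, MOI = 0.5, 24 h, 37 C; TR-FRET NS1 readout (two anti-NS1 Abs); norm. to no-virus vs infected.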
# [7] = biological target: T1, Tyrosine-protein phosphatase non-receptor type substrate 1 (Homo sapiens) + Leukocyte surface antigen CD47 (Homo sapiens) (UniProt P78324+Q08722); test: CD47-SIRPalpha protein protein interaction - LANCE assay qHTS validation (AID 1347057; active = well fitted curve in the direction sought with a large enough effect in the signal ratio, with a control signal flat, not every such curve was filed as active; the % refers to the signal ratio)
# T1 sequence (P78324 whole entry, looked up): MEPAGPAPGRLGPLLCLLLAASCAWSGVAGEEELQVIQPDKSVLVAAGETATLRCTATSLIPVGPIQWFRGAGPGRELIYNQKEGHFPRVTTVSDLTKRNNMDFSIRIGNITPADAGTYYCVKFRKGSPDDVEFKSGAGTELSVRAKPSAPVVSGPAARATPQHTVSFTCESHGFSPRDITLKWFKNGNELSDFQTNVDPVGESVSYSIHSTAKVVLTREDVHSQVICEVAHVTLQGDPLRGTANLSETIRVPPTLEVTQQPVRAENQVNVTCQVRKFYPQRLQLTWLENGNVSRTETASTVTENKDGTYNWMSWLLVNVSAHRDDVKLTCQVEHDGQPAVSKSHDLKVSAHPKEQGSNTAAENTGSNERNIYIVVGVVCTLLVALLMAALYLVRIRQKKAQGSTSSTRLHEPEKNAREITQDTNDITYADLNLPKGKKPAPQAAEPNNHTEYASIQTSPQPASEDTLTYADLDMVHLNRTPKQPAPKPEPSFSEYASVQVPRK
# T1 sequence (Q08722 whole entry, looked up): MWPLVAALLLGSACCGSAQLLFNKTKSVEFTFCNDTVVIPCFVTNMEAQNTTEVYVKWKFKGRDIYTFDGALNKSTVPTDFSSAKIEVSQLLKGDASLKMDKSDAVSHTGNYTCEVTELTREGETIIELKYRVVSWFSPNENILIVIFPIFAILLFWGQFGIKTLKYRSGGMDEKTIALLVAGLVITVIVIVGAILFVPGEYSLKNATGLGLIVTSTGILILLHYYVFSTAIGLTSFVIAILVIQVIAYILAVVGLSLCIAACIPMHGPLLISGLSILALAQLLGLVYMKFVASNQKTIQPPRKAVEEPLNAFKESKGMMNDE
# Method in brief: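 First, His-tagged CD47 and Eu-labelled anti-His antibody met the compound for 30 min; next, site-specifically biotinylated SIRPalpha was added for 30 min; finally streptavidin-APC was added before reading the TR-FRET ratio.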
# [8] = biological target: T1, Tyrosine-protein phosphatase non-receptor type substrate 1 (Homo sapiens) + Leukocyte surface antigen CD47 (Homo sapiens); test: CD47-SIRPalpha protein protein interaction - Alpha assay qHTS validation (AID 1347059);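 note: bead proximity luminescence from CD47 binding SIRPalpha after compound preincubation with SIRPalpha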
# Method in brief: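 Biotinylated Avi-tagged SIRPalpha (25 nM) preincubated 30 min with compound, then His-tagged CD47 (12.5 nM) added 30 min; AlphaScreen with Ni-NTA acceptor and streptavidin donor beads. PBS pH 7.4, 0.05% IGEPAL, room temperature; 7-point titrations.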
# [9] = biological target: Parathyroid hormone/parathyroid hormone-related peptide receptor (Homo sapiens) (UniProt Q03431); test: qHTS for PTHR1 Agonists: Optimization Screen against the NCGC LOPAC library (AID 1347079);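 note: GloSensor cAMP luminescence in HEK-293 GP2 cells expressing human PTHR1 with IBMX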; note: potency is the fitted concentration of half-maximal effect
# Chain of Parathyroid hormone/parathyroid hormone-related peptide receptor (Homo sapiens) (Q03431 whole entry, looked up): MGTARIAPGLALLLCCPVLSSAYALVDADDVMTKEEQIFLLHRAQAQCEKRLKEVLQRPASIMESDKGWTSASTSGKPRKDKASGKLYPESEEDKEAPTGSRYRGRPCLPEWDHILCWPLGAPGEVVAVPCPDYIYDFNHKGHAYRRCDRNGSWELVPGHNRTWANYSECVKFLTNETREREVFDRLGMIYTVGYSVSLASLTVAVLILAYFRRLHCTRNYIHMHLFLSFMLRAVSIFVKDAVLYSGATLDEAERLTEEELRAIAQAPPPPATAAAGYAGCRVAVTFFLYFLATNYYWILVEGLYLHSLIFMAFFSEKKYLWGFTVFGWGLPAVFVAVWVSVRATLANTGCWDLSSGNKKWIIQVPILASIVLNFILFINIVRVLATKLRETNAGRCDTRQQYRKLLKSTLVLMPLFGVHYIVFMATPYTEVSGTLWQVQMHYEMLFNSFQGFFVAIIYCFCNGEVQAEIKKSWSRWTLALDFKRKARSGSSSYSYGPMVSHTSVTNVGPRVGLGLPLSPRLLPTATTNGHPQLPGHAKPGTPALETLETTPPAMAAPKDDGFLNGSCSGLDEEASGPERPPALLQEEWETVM
# Method in brief: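 Compounds were tested across a qHTS titration. PTHR1-expressing GP2 cells report cAMP rises via GloSensor luminescence after 1 hr compound exposure at 37C with IBMX present.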
# [10] = system: Zika virus NS2B-NS3 protease (unlinked); test: Optimization of GU AMC qHTS for Zika virus inhibitors: Unlinked NS2B-NS3 protease assay (AID 1347151); note: nearly all actives have a fitted effect of over 80% in size; note: potency is the fitted concentration of half-maximal effect
# Method in brief: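 Noncovalent complex of NS2B hydrophilic domain and NS3 protease domain, 25 nM final, in 10 mM Tris-HCl pH 8.0, 0.01% Tween 20. AMC fluorescence change over 15 min at room temperature was fitted to a 4-parameter Hill equation.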
# [11] = biological target: N-terminal Xaa-Pro-Lys N-methyltransferase 1 (Homo sapiens) (UniProt Q9BV86); test: qHTS Assay for Inhibitors of N-terminal methyltransferase 1 (NTMT1): LOPAC validation of the NTMT1 SAHH-coupled ThioGlo3 Assay (AID 1347143);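 note: SAH from peptide methylation measured as thiol fluorescence via SAHH coupling and ThioGlo3; nearly all actives have a fitted effect of over 70% in size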; note: potency is the fitted concentration of half-maximal effect
# Chain of N-terminal Xaa-Pro-Lys N-methyltransferase 1 (Homo sapiens) (Q9BV86 whole entry, looked up): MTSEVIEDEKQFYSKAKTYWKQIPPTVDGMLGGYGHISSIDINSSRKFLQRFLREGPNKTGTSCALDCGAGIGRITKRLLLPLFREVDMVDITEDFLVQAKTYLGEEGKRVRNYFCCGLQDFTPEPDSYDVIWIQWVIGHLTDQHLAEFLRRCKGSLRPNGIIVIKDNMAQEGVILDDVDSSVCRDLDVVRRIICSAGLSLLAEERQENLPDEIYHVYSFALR
# Method in brief: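 Recombinant human NTMT1 (125nM) was pre-incubated 1 min at room temperature with compounds over a concentration range, then a mix of 100uM SAM, 10uM SAHH and 15uM ThioGlo3 (concentrations in added reagent) was added. ThioGlo3 fluorescence (ex 340/em 450nm) after 30 min was normalized to the initial reading.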
# [12] = qHTS profiling of the MIPE4 collection as inhibitors of Plasmodium falciparum (DD2) proliferation (AID 743345; call rule not given here); details: P. falciparum Dd2 in erythrocytes, SYBR Green DNA, 72 h; at 28.5 µM (top of the series)
# Method in brief: (§1)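 Erythrocytes infected with P. falciparum (0.3% parasitemia, 2.5% hematocrit) incubated with compounds 72 h at 37 C, 5% CO2. Lysis with saponin/Triton buffer containing SYBR Green I, overnight at room temperature in the dark; DNA fluorescence (485/535 nm) normalised to 0.29 uM artemisinin and DMSO.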
# [13] = qHTS profiling of the MIPE4 collection as inhibitors of Plasmodium falciparum (DD2) proliferation (Rep 2) (AID 743346; call rule not given here); details: P. falciparum Dd2 in erythrocytes, SYBR Green DNA, 72 h; at 28.5 µM (top of the series)
# Method in brief: as §1
# [14] = qHTS profiling of the MIPE4 collection as inhibitors of Plasmodium falciparum (HB3) proliferation (AID 743347; call rule not given here); details: P. falciparum HB3 in erythrocytes, SYBR Green DNA, 72 h; at 28.5 µM (top of the series)
# Method in brief: as §1
# Furin (Homo sapiens) = Furin (Homo sapiens) (UniProt P09958); test: Furin counterscreen qHTS for Zika virus inhibitors (AID 1347149); note: potency is the fitted concentration of half-maximal effect; nearly all actives have a fitted effect of over 70% in size
# Chain of Furin (Homo sapiens) (P09958 whole entry, looked up): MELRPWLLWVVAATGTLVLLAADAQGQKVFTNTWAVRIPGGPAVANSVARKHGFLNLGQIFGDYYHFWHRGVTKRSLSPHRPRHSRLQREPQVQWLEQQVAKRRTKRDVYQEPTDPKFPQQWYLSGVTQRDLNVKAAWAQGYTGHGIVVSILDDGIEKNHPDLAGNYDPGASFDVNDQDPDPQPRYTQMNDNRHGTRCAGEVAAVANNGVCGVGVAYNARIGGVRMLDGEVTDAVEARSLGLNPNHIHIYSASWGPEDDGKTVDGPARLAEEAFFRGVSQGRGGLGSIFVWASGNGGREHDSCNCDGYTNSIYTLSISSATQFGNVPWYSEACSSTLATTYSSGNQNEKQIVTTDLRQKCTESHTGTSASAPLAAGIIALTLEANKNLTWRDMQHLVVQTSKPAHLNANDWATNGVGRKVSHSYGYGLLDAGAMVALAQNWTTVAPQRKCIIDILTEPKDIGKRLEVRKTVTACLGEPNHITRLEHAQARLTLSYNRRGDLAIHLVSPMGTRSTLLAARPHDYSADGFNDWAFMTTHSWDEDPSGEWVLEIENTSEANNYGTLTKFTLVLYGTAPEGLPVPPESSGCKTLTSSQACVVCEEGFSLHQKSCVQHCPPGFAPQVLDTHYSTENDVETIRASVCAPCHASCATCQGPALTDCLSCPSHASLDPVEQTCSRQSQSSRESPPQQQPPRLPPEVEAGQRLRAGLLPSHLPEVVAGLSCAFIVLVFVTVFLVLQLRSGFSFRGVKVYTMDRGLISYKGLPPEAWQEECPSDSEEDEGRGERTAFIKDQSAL
# Method in brief: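 Fluorogenic cleavage of BOC-RVRR-AMC (2 microM final, Km ~15 µM) was monitored (ex 340, em 450 nm) at 37C after 15 min RT preincubation of 5 nM furin with compounds in HEPES pH 7.0 buffer with CaCl2 and Triton X-100. Percent inhibition was fitted to a 4-parameter Hill curve.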
SMILES,Potency [1],Potency [2],Potency [3],Potency [4],Potency [5],Potency [6],Potency [7],Potency [8],Potency [9],Potency [10],Potency [11],"parasite growth remaining, % of DMSO control (lower = more inhibition) [12]","parasite growth, % of control (lower = inhibition) [13]","growth, % of control [14]",Potency (Furin (Homo sapiens))
CCN(CC)CCCCCCCCOC(=O)c1cc(OC)c(OC)c(OC)c1,inactive,inactive,inactive,inactive,inactive,inactive,inactive,inactive,inactive,inactive,–,–,–,–,–
C=CCN1CCc2cc(O)c(O)cc2C(c2ccccc2)C1 (configuration not stated),inactive,inactive,inactive,inactive,inactive,inactive,inactive,inactive,–,inactive,35.5 µM (active),–,–,–,–
NC/C=C\C(=O)O,inactive,inactive,inactive,inactive,inactive,inactive,inactive,inactive,inactive,inactive,inactive,–,–,–,–
NC1CONC1=O (configuration not stated),inactive,inactive,inactive,inactive,inactive,inactive,inactive,inactive,inactive,inactive,inactive,99.7%,78.4%,106%,–
CCCCCC[C@@H]([C@@H](C)O)n1cnc2c(N)ncnc21,inactive,inactive,inactive,inactive,inactive,inactive,inactive,–,inactive,inactive,–,–,–,–,–
COC(=O)C(C)(N)Cc1ccc(O)cc1 (configuration not stated),inactive,inactive,inactive,inactive,inactive,inactive,inactive,inactive,inactive,inactive,–,–,–,–,–
N[C@H](C(=O)O)[C@H](O)C(=O)O,inactive,inactive,inactive,inactive,inactive,inactive,inactive,–,inactive,inactive,inactive,–,–,–,–
Nc1ccc(N2C(=O)c3ccccc3C2=O)c(Cl)c1,inactive,inactive,inactive,inactive,inactive,inactive,inactive,–,inactive,inactive,inactive,–,–,–,–
CN(C)C(=O)/N=N/C(=O)N(C)C,inactive,inactive,inactive,inactive,inactive,inactive,inactive,inactive,inactive,inactive,7.08 µM (active),–,–,–,–
O=C(O)CCC(=O)N1CCCC1C(=O)O (configuration not stated),inactive,inactive,inactive,inactive,inactive,inactive,inactive,inactive,inactive,inactive,–,–,–,–,–
Cn1cc(C(F)(F)F)nc1-c1ccc(OCC(O)CNCCOc2ccc(O)c(C(N)=O)c2)cc1 (configuration not stated),inactive,inactive,inactive,inactive,inactive,inactive,inactive,inactive,–,26.7 µM (active),–,–,–,–,24.1 µM (active)
N[C@@H](CCCC(=O)O)C(=O)O,inactive,inactive,inactive,inactive,inactive,inactive,inactive,inactive,inactive,inactive,inactive,–,–,–,–
O=c1onc2cnc3ccccc3n12,inactive,inactive,0.261 µM (active),inactive,inactive,inactive,inactive,inactive,inactive,26.7 µM (active),56.2 µM (active),–,–,–,–
CCN1C(=O)C=CC1=O,inactive,inactive,inactive,inactive,inactive,inactive,inactive,inactive,inactive,inactive,–,–,–,–,–
Cc1cccc(C2CN(C)CCc3c2cc(O)c(O)c3Cl)c1 (configuration not stated),inactive,inactive,inactive,inactive,inactive,inactive,inactive,–,inactive,inactive,56.2 µM (active),–,–,–,–
c1ccc2nc(C3=NCCN3)ccc2c1,inactive,inactive,inactive,inactive,inactive,inactive,inactive,–,26.7 µM (active),–,inactive,–,–,–,–
O=c1cc(O)cc(/C=C/c2ccc(O)c(O)c2)o1,inactive,inactive,inactive,inactive,inactive,inactive,inactive,inactive,inactive,13.4 µM (active),44.7 µM (active),–,–,–,–
O=C(O)c1ccccc1Nc1ccccc1,inactive,inactive,inactive,inactive,inactive,inactive,inactive,inactive,inactive,inactive,–,–,–,–,–
N#Cc1cc2nc(O)c(O)nc2cc1[N+](=O)[O-],inactive,inactive,inactive,inactive,inactive,inactive,inactive,inactive,–,inactive,inactive,–,–,–,–
CC(C)(C)c1cc(/C=C(\C#N)C(N)=S)cc(C(C)(C)C)c1O,inactive,inactive,1.17 µM (active),3.38 µM (active),4.65 µM (active),inactive,inactive,inactive,inactive,21.2 µM (active),inactive,–,–,–,–
COC(=O)C1=C(C)NC(C)=C([N+](=O)[O-])C1c1ccccc1C(F)(F)F (configuration not stated),inactive,inactive,inactive,inactive,inactive,inactive,inactive,inactive,–,–,inactive,–,–,–,–
